The values that follow come from PubChem BioAssay (NCATS).

Values without a mark were called inactive. Results filed as inconclusive are left out. Calls of active or inactive are those of the source. Unless noted, calls follow the shape of the dose curve; as a rule, active = well fitted curve in the direction sought with a large enough effect; inconclusive = small, poorly fitted or top-dose-only effect, or another doubt; inactive = no such curve, though single readings can be large; an effect the other way counts as inactive or inconclusive.

A short description of assay [1]: NFAT Signaling Pathway (AID 444; active = well fitted curve in either direction with a large enough effect, not every such curve was filed as active;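 also: carbachol stimulus at about its EC50 of 1 µM final; % is scaled to controls: 0 for no effect and ±100 for the full control effect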). To be noted: Jurkat NFAT-bla M1, carbachol, beta-lactamase ratio, 5 h; at 17.2 µM (top of the series) unless noted. Put shortly: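 Jurkat cells with NFAT-driven β-lactamase reporter and co-expressed M1 receptor, stimulated with carbachol (final 1 uM, ~EC50), compound titration, 5 h at 37 °C. CCF4 loaded 1 h at RT; 460/530 nm ratio gave %activity and AC50.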

Assay [2] in a line: Stat Signaling Pathway (AID 446; active = well fitted curve in either direction with a large enough effect, not every such curve was filed as active;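 also: ME-180 cervical cancer cells given 40 pM IL-6 alongside compound; SIE-controlled beta-lactamase reporter measured as 460/530 nm FRET emission ratio; % is scaled to controls: 0 for no effect and ±100 for the full control effect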). In a few lines: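 Reporter line: ME-180 cervical carcinoma, SIE-beta-lactamase. Treatment: compound with 40 pM IL-6, 5 hrs, 37 C, in low-serum OPTI-MEM with 10 mM HEPES pH 7.3. Detection: 460/530 nm fluorescence.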
The target in assay [3] is Glucocorticoid receptor (Homo sapiens) (UniProt P04150). Put plainly: GR-GFP Redistribution (AID 450;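 active = compounds whose dose series gives a full or clear partial fitted curve of increased nuclear translocation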; also: potency is read from the fitted curve at half-maximal effect). To be noted: U2OS GR-GFP nuclear translocation, laser cytometry, 2 h.
Glucocorticoid receptor (Homo sapiens), sequence (P04150 whole entry, looked up, the tested form may be a part): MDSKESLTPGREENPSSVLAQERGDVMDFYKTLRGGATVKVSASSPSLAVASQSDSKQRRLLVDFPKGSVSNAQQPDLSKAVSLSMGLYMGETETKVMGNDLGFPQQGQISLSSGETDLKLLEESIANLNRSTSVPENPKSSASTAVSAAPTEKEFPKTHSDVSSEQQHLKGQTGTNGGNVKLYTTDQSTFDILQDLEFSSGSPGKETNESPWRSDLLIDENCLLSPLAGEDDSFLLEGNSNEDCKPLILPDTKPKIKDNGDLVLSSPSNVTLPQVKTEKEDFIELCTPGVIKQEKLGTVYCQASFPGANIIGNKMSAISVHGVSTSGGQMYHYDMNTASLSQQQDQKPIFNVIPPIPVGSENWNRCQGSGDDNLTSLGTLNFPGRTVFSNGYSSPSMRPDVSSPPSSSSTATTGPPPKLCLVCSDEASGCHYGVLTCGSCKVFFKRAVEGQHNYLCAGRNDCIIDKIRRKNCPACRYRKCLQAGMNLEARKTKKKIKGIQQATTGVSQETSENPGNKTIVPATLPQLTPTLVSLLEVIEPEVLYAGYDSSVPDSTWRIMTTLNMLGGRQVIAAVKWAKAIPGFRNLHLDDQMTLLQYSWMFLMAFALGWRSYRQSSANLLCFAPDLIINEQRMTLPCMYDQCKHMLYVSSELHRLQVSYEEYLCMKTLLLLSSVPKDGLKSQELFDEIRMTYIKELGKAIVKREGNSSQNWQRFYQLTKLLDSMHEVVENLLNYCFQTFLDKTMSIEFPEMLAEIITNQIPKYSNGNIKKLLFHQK
Assay [4] deals with Mitogen-activated protein kinase 10 (Mus musculus) (UniProt Q61831). Put plainly: JNK3 AlphaScreen Assay (AID 530; active = well fitted curve in either direction with a large enough effect, not every such curve was filed as active;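 also: kinase came from lysate of stimulated human HepG2 cells; signal reports phosphorylation of biotinylated GST-cJun 1-79 at Ser73 with 10 µM ATP; % is scaled to controls: 0 for no effect and ±100 for the full control effect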). Put shortly:
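Pre-activated (IL-1β/TNFα) JNK3 in HepG2 lysates phosphorylates biotin-GST-cJun(1-79), 10 uM ATP; anti-phospho-cJun(Ser73) AlphaScreen read at room temperature, pH 7.6 Tris buffer. Compounds pre-incubated 15 min as titrations.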

Assay [5] concerns the target 3',5'-cyclic-AMP phosphodiesterase 4B (Homo sapiens) (UniProt Q07343). Put plainly: qHTS Assay for Inhibitors of PDE-IV (AID 607; active = well fitted activation curve with a large enough effect in the main read-out, with a control signal flat, not every such curve was filed as active; also: % of control where 0% means no effect). In a few lines:
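Cell-based read-out of cAMP via a modified cyclic nucleotide-gated channel and membrane potential dye (535/590 nm) in HEK293 cells expressing PDE4 endogenously. Compounds tested up to 22.9 uM final; 100 uM RO 20-1724 reference.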
(In general: In qHTS, concentration-response curves come from the screen itself.)

For assay [6], the target named is Cytochrome P450 3A4 (Homo sapiens) (UniProt P08684). Put plainly: qHTS Assay for Activators of Cytochrome P450 3A4 (AID 885). Also: nearly all actives have a fitted effect of over 65% in size. In a few lines: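 Signal was normalized against complete inhibition by 57 uM ketoconazole. The reaction used 20nM CYP3A4 with 25uM Luciferin-PPXE, 10-min compound preincubation and a 60-min NADPH-supported step at RT.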
Cytochrome P450 3A4 (Homo sapiens), sequence (P08684 whole entry, looked up): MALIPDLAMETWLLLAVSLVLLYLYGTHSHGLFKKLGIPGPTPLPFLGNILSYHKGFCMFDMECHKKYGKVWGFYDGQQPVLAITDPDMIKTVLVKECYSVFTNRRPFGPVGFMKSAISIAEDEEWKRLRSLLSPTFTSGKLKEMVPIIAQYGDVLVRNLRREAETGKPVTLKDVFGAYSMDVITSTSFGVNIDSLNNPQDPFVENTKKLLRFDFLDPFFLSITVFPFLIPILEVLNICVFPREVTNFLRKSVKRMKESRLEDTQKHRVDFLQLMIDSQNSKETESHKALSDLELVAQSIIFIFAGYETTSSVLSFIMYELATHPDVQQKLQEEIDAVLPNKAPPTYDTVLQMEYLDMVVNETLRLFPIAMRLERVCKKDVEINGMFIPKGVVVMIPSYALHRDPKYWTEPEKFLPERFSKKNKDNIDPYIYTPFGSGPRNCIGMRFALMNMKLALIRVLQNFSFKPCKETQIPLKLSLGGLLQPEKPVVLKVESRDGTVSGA
The target of assay [7] is Luciferin 4-monooxygenase (Photinus pyralis) (UniProt P08659). The experiment in a line: Biochemical firefly luciferase enzyme assay for NPC (AID 624030).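 Also: purified P. pyralis luciferase at 10 nM with luciferin and ATP substrate; 0% = DMSO and -100% = full luciferase inhibition by PTC124 control; nearly all actives have a fitted effect of over 70% in size.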 In a few lines: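 Purified P. pyralis luciferase at 10 nM in 50 mM Tris Acetate (final), luminescence read within 5 minutes of enzyme addition to compounds. Activity normalised to PTC124 versus DMSO; concentration-response curves classed by r2, magnitude and activity.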
Luciferin 4-monooxygenase (Photinus pyralis), sequence (P08659 whole entry, looked up): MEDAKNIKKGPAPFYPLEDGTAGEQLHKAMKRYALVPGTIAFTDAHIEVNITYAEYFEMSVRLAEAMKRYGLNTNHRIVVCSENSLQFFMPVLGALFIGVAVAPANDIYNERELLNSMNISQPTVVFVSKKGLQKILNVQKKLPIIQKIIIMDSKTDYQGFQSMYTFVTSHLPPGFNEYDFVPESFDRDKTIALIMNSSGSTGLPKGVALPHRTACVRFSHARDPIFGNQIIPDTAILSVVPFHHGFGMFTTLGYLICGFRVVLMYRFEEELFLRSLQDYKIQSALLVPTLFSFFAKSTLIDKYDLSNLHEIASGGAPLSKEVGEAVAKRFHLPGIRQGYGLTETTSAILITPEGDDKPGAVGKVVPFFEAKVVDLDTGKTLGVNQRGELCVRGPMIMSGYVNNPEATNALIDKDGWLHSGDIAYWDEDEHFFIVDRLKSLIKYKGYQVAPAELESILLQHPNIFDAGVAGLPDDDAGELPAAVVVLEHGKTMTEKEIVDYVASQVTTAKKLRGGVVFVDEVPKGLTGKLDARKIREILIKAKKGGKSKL

Another assay concerns 7G8. The experiment in a line: qHTS profiling for inhibitors of Plasmodium falciparum proliferation (AID 504749). Also: nearly all actives have a fitted effect of over 60% in size. Also: potency is read from the fitted curve at half-maximal effect. The note with it: P. falciparum in erythrocytes, SYBR Green DNA, 72 h; series mostly up to 12.8 µM. Put shortly: (§1)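 P. falciparum-infected erythrocytes (0.3% parasitemia, 2.5% hematocrit) incubated with compound 72 h at 37 C, 5% CO2. Parasite DNA detected by SYBR Green after lysis, overnight at room temperature; normalised to 0.29 uM artemisinin and DMSO.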

Another assay deals with CP215. Described as above. The note with it: P. falciparum in erythrocytes, SYBR Green DNA, 72 h; series mostly up to 12.8 µM. In a few lines:
as §1

The subject of a further assay is DFO2036. The description is as above. To be noted: P. falciparum in erythrocytes, SYBR Green DNA, 72 h; series mostly up to 12.8 µM. In a few lines: as §1
A further assay deals with DIV14. The assay is described as above. To be noted: P. falciparum in erythrocytes, SYBR Green DNA, 72 h; series mostly up to 12.8 µM. Put shortly: as §1
The subject of a further assay is GB4. Described as above. The note with it: P. falciparum in erythrocytes, SYBR Green DNA, 72 h; series mostly up to 12.8 µM. Put shortly:
as §1

The next assay has as its system W2. Described as above. To be noted: P. falciparum in erythrocytes, SYBR Green DNA, 72 h; series mostly up to 12.8 µM. In a few lines:
as §1

Assay [8] addresses Cytochrome P450 1A2 (Homo sapiens) (UniProt P05177). The experiment in a line: p450-cyp1a2 (AID 410; calls by dose curve; also: potency is read from the fitted curve at half-maximal effect;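 as to activity change, negative = inhibition: -100% = full effect of reference inhibitor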). Put shortly: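 20nM CYP1A2 with 100uM Luciferin-ME (at Km) in 100mM KPO4; compound preincubated 10 min, NADPH regeneration added, 60 min at room temperature. Luciferin quantified by luminescence after detection reagent; normalized to 57 uM furafylline.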
Assay [9] addresses Glucocorticoid receptor (Homo sapiens) (UniProt P04150). The experiment in a line: GR-EFC Redistribution (AID 451; calls by dose curve; also: potency is read from the fitted curve at half-maximal effect). To be noted: CHO-K1 GR-EFC translocation, beta-gal luminescence, 2 h. In a few lines: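 CHO-K1 cells expressing nuclear EA and GR-ED fragments of b-gal; compounds titrated up to 46 uM final, 2 h at 37 C. GR nuclear translocation read as complemented b-gal luminescence after 1 h RT detection.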

Assay [10] can be described thus: S16 Schwann cell viability assay (CellTiter-Glo assay) (AID 624031).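 Also: native untransfected S16 rat Schwann cells; cellular ATP luminescence as a viability measure; plate controls were DMSO-treated cells for no effect and cell-free wells for full effect; nearly all actives have a fitted effect of over 70% in size.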 Put shortly:
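Concentration-effect curves come from CellTiter-Glo luminescence of S16 rat Schwann cells after 24 h compound exposure. Each reading was normalized to DMSO wells (0%) and wells without cells, and curves were ranked by r2 and response magnitude.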
For orientation: Cellular ATP, detected with luciferase, serves as a proxy for viable cell number.

A short description of assay [11]: S16 Schwann cell PMP22 intronic element firefly luciferase assay (AID 624032).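 Also: plate controls were DMSO for no effect and PTC124 positive control mean for full effect; nearly all actives have a fitted effect of over 30% in size.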 In a few lines:
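Rat S16 Schwann cells stably carrying firefly luciferase driven by a PMP22 intronic element, in 10% FBS, treated 24 h at 37 C. ONE-Glo luminescence normalized to PTC124 control and DMSO (0%); curves classed by r2, magnitude and activity.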

The target of assay [12] is Cytochrome P450 3A4 (Homo sapiens) (UniProt P08684). The experiment in a line: qHTS Assay for Inhibitors and Substrates of Cytochrome P450 3A4 (AID 884). Also: % is scaled to controls: 0 for no effect and ±100 for the full control effect; nearly all actives have a fitted effect of over 50% in size. In a few lines: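 20 nM human CYP3A4 with 25 uM Luciferin-PPXE (at KM) in 200 mM KPO4, preincubated 10 min with compound; NADPH regeneration started a 60 min RT reaction. Luciferin detected by luminescence, normalized to 57 uM ketoconazole as full inhibition.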

Assay [13] addresses DNA dC->dU-editing enzyme APOBEC-3G (Homo sapiens) (UniProt Q9HC16). Put plainly: qHTS for inhibitors of Vif-A3G interactions: Validation (AID 588379). Also: 0% is about no effect. In a few lines: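 HeLa cells stably expressing Vif and A3G-eYFP, 700 cells/well, incubated overnight at 37 deg C, then exposed to compound overnight at 37 deg C. Inhibition of Vif-mediated degradation read as increased yellow fluorescence (Ex 488/Em 500-530) by laser-scanning cytometry.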

3',5'-cyclic-AMP phosphodiesterase 4B (Homo sapiens), sequence (Q07343 whole entry, looked up): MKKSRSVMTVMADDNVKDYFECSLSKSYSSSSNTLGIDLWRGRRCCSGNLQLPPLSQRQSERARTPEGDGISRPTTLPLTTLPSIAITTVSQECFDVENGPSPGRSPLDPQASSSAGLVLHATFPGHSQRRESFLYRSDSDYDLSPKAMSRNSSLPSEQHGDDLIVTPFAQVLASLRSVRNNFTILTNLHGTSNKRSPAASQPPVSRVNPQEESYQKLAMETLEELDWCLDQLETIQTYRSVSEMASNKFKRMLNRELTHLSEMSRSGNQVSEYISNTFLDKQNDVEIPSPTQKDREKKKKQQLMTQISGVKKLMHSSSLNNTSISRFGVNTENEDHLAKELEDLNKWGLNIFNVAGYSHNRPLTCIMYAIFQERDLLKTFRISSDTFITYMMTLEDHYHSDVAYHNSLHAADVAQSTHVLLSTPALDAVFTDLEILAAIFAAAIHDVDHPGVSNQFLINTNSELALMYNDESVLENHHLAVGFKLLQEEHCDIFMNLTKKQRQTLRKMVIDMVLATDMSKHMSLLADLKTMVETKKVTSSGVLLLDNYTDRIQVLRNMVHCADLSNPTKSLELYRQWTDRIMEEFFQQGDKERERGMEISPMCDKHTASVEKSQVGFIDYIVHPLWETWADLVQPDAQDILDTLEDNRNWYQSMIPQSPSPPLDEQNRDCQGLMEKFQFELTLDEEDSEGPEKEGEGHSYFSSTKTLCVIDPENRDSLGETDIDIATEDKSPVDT
Cytochrome P450 1A2 (Homo sapiens), sequence (P05177 whole entry, looked up, the tested form may be a part): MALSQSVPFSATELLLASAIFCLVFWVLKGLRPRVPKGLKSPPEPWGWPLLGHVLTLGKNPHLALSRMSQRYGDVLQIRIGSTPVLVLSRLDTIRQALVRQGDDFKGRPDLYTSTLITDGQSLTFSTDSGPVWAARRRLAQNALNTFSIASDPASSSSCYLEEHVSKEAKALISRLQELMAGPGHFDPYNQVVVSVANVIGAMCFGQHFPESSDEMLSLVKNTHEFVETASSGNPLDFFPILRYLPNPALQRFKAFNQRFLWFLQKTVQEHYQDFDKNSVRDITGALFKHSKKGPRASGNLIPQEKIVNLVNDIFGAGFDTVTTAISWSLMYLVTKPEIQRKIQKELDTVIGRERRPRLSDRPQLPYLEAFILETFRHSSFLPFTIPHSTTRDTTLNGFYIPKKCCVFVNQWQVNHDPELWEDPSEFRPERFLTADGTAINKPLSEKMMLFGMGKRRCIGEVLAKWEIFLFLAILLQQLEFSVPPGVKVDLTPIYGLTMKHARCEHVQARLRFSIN
DNA dC->dU-editing enzyme APOBEC-3G (Homo sapiens), sequence (Q9HC16 whole entry, looked up): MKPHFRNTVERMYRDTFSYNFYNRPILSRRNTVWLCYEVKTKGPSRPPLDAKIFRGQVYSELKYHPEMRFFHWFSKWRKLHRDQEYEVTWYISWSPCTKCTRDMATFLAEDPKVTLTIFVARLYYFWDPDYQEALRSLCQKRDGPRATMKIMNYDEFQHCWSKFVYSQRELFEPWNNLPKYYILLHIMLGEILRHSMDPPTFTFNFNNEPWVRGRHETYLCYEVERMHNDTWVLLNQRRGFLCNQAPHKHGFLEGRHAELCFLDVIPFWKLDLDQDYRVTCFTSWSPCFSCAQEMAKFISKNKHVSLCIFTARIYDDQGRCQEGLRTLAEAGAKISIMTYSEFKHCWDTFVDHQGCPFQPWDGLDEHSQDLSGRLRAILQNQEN

Consider `CC(C)(C)NC(=O)[C@@H]1C[C@H]2CCCC[C@@H]2CN1C[C@H](O)[C@H](Cc1ccccc1)NC(=O)[C@@H](CC(N)=O)NC(=O)c1ccc2ccccc2n1`, for which, in assay [1], the activity change, negative = inhibition was -14.7%. The outcome in assay [2] and in [5] was inactive. The Potency in assay [3] is above 20.6 µM. In assay [4], the Potency entry was “inactive”.
Turning to `COc1cc(N[C@@H](C)CCCN)c2ncccc2c1`, the result in assay [2] and in [5] was inactive. Further, the Potency result in assay [4], in [6] and in assay [7] was “inactive” throughout. Besides, the Potency with 7G8 is 0.316 µM (active); with CP215, 3.61 µM (active); with DFO2036, 3.55 µM (active); with DIV14, 0.572 µM (active); with GB4 it was 0.809 µM (active); in the assay with W2, 2.03 µM (active).
As to `CC=C(/C(=C/C)c1ccc(O)cc1)c1ccc(O)cc1`, the Potency in [8] is 15.8 µM (active); in [3] it was above 20.6 µM; in assay [9], above 20.6 µM. Besides, the compound was called inactive in [2], in [5] and in [10]. For the same compound, the Potency entry (in assay [4]; in [6]; in assay [11]; with 7G8; with CP215; with DFO2036) was “inactive” throughout. For the same compound, the Potency entry in the assay with DIV14, with GB4 and with W2 was “inactive” throughout.
As to `CN1[C@H](CC(=O)c2ccccc2)CCC[C@H]1C[C@@H](O)c1ccccc1`, the Potency in assay [8] is 31.6 µM (active). Moreover, the Potency entry in assay [4] and in [12] was “inactive” each time. For the same compound, the outcome in assay [13] was inactive.
Regarding `CCOC(=O)Oc1c(OC)cc(C(=O)O[C@H]2C[C@H]3CN4CCc5c([nH]c6cc(OC)ccc56)[C@@H]4C[C@H]3[C@@H](C(=O)OC)[C@@H]2OC)cc1OC`, the Potency result in assay [8], in assay [4] and in assay [7] was “inactive” in each case. Moreover, in assay [1], the activity change, negative = inhibition was -2.78%. For the same compound, the call in assay [2] and in assay [5] was inactive. For the same compound, the Potency in [3] was above 20.6 µM; in assay [9], above 20.6 µM; in the assay with 7G8, 2.51 µM (active); in the assay on DIV14, 5.73 µM (active); in the assay with GB4, 6.42 µM (active); in the assay on W2 it was 2.56 µM (active).
Regarding `CCC(C)(C)C(=O)O[C@@H]1C[C@H](C)C=C2C=C[C@H](C)[C@@H](CC[C@H]3C[C@@H](O)CC(=O)O3)[C@H]21`, the activity change, negative = inhibition in assay [1] is 7.6%. Also, the compound was called inactive in [2] and in [10]. In addition, the Potency in assay [3] was above 20.6 µM. Further, the Potency result (in assay [4]; in assay [7]; in assay [11]; with CP215; in the assay on DFO2036; with DIV14) was “inactive” each time.
For the compound `O=C(OC[C@@H](O)CO)c1ccccc1Nc1ccnc2cc(Cl)ccc12`, the figures for the Potency (in assay [8]; in the assay with 7G8) were 5.01 µM (active) and 3.98 µM (active), respectively. The compound was classed as inactive in assay [2], in assay [5] and in assay [10]. Besides, the Potency entry (in assay [4]; in assay [7]; in the assay on CP215; with DFO2036) was “inactive” throughout.
`FC(F)(F)c1ccccc1-c1ccc2ncnc(NC3CCNCC3)c2c1`: the activity change, negative = inhibition in [1] is 2.61% [at 7.69 µM]. Further, the compound was classed as inactive in assay [2] and in assay [5]. In addition, the Potency in [3] and in assay [9] was above 46 µM in each case. Further, in assay [4], the Potency result was “inactive”.
